# Laboratory results reported in PubChem BioAssay AID2685 (National Center for Advancing Translational Sciences (NCATS), 2010).
# The whole screen tested about 320,000 compounds, of which about 2,100 (0.66%) were called active. Roughly 53% stayed inconclusive and do not appear here. Calls come from the whole dose curve; as a rule, active = well fitted inhibition curve with a large enough effect in the signal ratio, with a control signal flat (not every such curve was filed as active); inconclusive = small, poorly fitted or top-dose-only effect, or effect the other way, or a change in a side signal; inactive = flat fitted curve, though single readings scatter; the % refers to the signal ratio. Shown is part of a subset that was picked to be rich in actives.
# Assay: qHTS Assay for Lipid Storage Modulators in Drosophila S3 Cells;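 for cell number change: cells counted by Cell Tracker Red CMTPX staining in the red channel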; for lipid storage change, negative = inhibition: % is set by controls: 0 for no effect and ±100 for the full control effect
# Conditions: BODIPY lipid droplet fluorescence, 18-24 h, cells fed with added oleic acid; cell number change: measured here: cell count max response; series mostly up to 46.1 µM; lipid storage change, negative = inhibition: at the top concentration
# In short: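 Laser-scanning cytometry quantifies lipid droplet accumulation (500–530 nm total intensity; droplet/cell object ratio) in oleic acid-fed (400 uM added) Drosophila S3 cells treated with a concentration series. 20 uM Triacsin C defined 100% inhibition.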
# Potency is the fitted concentration of half-maximal effect.
Structure (SMILES),"lipid storage change, negative = inhibition",cell number change [%],outcome,Potency
COC(=O)c1cccc(NC(=O)NC(=O)c2ccccc2Cl)c1,-0.414% (inactive),-8.19,–,–
COc1ccc(NC(=O)CN(C)C(=O)c2ccc(COc3ccccc3)cc2)cc1,16.5% (inactive),-6.23,–,–
CNc1cc([N+](=O)[O-])ccc1N/C=C/C(=O)c1cccs1,-0.527% (inactive),-14.6,–,–
Cc1nn(CC#N)c(=O)n1-c1ccccc1,–,5.19,inactive,–
Cc1cc(C)nc(SCc2ccc([N+](=O)[O-])cc2)n1,-12.6% (inactive),-8.5,–,–
Cc1cc(S(=O)(=O)N2CCN(CC(=O)NCCc3cccs3)CC2)ccc1Br,–,-0.491,–,6.51 µM (active)
CCOC(=O)N1CCN(C(=O)c2ccc3c(=O)n(CCOC)c(=O)[nH]c3c2)CC1,4.87% (inactive),1.58,–,–
Cc1cc(C)c(S(=O)(=O)NCCCn2ccnc2)cc1C,10.5% (inactive),4.74,–,–
CCCc1nc(SCC(=O)N2CCc3ccccc3C2)c2ccccc2n1,-4.35% (inactive),-13.9,–,–
CCC(C)C(=O)Nc1ccc(OC)cc1OC (centres undefined),–,17.4,–,23.1 µM (active)
OCCNc1ncnc2c1sc1nc(N3CCOCC3)c3c(c12)CCC3,24.5% (inactive),0.136,–,–
Cc1ccc(Sc2ncccc2[N+](=O)[O-])cc1,-8.13% (inactive),-12.8,–,–
CCCCc1nc(C(N)=O)c2[nH]c(=O)n(-c3ccc(OC)c(OC)c3)c2n1,–,–,inactive,–
Fc1ccc(-n2ncc3c(SCc4cccnc4)ncnc32)cc1,–,-12.6,–,23.1 µM (active)
CCCCN1/C(=C/c2cccc[n+]2C)Sc2cc(NC(C)=O)ccc21,–,11.1,–,1.3 µM (active)
O=C(CN1C(=O)c2ccccc2C1=O)OCCOCCN=C1NS(=O)(=O)c2ccccc21,10.3% (inactive),10.2,–,–
CC(C)CNC(=O)CSc1nnc(-c2ccccn2)n1Cc1ccccc1,0.755% (inactive),-1.23,–,–
Clc1ccc(NNc2ccnc3cc(Cl)ccc23)cc1,7.38% (inactive),9.5,–,–
COc1ccc(C(=O)O)cc1S(=O)(=O)N1CCN(c2ccccn2)CC1,–,2.78,–,0.82 µM (active)
CC(C)Oc1ccc(/C=C/C(=O)NCC2COc3ccccc3O2)cc1 (centres undefined),-7.62% (inactive),-3.08,–,–
Cn1c(SCC(=O)Nc2ccc3nc(SCC(=O)NC4CC4)sc3c2)nnc1-c1ccccc1,-1.58% (inactive),-15,–,–
COc1ccccc1NC(=O)C1=C(C)Nc2nc(-c3ccccc3)nn2C1c1ccccn1 (centres undefined),–,–,inactive,–
COc1ccc(CCc2cc(OC)cc(=O)o2)cc1,16.7% (inactive),-1.16,–,–
Cc1cc(C)nc(NS(=O)(=O)c2ccc(NC(=O)CN3C(=O)c4ccccc4C3=O)cc2)n1,–,-6.03,–,6.51 µM (active)

Structure (SMILES),"lipid storage change, negative = inhibition",cell number change [%],outcome,Potency
CCOC(=O)N1CCN(CC(O)c2c[nH]c3ccccc23)CC1 (centres undefined),1.13% (inactive),14.4,–,–
Cc1cc(=O)oc2cc(Oc3ccc([N+](=O)[O-])cc3[N+](=O)[O-])ccc12,–,-13.4,–,20.6 µM (active)
COc1ccccc1C(=O)Nc1ccc(C(=O)N2CCCCC2)cc1,-8.52% (inactive),-10.6,–,–
CCOC(=O)C(C)(C)N(Cc1cccc(C)c1)S(=O)(=O)c1cccc([N+](=O)[O-])c1,-28.1% (inactive),-5.11,–,–
COCC1CCN(C(=O)c2ccc(OC)c(OC3CCN(C(C)C)CC3)c2)CC1,–,13.3,inactive,–
Cc1ccc(C2=NNC(=O)C(P(=O)(c3ccccc3)c3ccccc3)C2)cc1 (centres undefined),23.4% (inactive),21.3,–,–
O=C(Nc1cccc(C(F)(F)F)c1)c1ccc(-n2cncn2)nc1,-0.0627% (inactive),5.24,–,–
CCC(C)c1ccc(NC(=O)Nc2cnccn2)cc1 (centres undefined),-6.7% (inactive),13.7,–,–
Cc1cc(C)c(C#N)c(Nc2ccc(F)cc2)n1,–,-10.5,inactive,–
CCOC(=O)C1CCCN(C2CC(=O)N(c3ccc(C(C)C)cc3)C2=O)C1 (centres undefined),-14.3% (inactive),15.9,–,–
CC(=O)NS(=O)(=O)c1ccc(NC(=O)c2cc3c(=O)n4ccccc4nc3s2)cc1,5.64% (inactive),21.8,–,–
CC1CCCC(C)N1C(=O)CSc1nnc(NC(=O)c2cccs2)s1 (centres undefined),13% (inactive),3.67,–,–
O=S(=O)(Nc1nnc(C2CCCCC2)s1)c1ccc(F)cc1,–,-12.8,inactive,–
O=C1Nc2ccc(Br)cc2C1(O)Cc1ccncc1 (centres undefined),14.5% (inactive),16.8,–,–
COc1ccc(S(=O)(=O)N2CCOCC2)cc1NC(=O)CSc1nnc2c(n1)[nH]c1ccccc12,–,-0.0197,inactive,–
COc1cccc(N(CC(=O)NCCSCc2ccc(Cl)cc2)S(C)(=O)=O)c1,-30.8% (inactive),-16.4,–,–
Cc1c(N)cccc1-c1nc2ccccc2[nH]1,–,-2.56,inactive,–
N#C/C(=C\c1ccc(-c2ccccc2)cc1)c1nc(-c2ccco2)cs1,–,1.16,inactive,–
O=C1OCCC1Sc1nnc(-c2ccc3c(c2)OCO3)o1 (centres undefined),5.11% (inactive),15.3,–,–
CC1CCN(C(=O)c2ccc3c(c2)NC(=O)/C(=C/c2ccccc2)S3)CC1,–,3.29,inactive,–
CCC1=NN2C(=N)/C(=C/c3ccc(OS(=O)(=O)c4ccc(C)cc4)c(OC)c3)C(=O)N=C2S1,3.12% (inactive),5,–,–
CCOC(=O)C(CCCOc1cccc(OC)c1)C(=O)OCC,0.495% (inactive),-10.4,–,–
COc1ccc(Br)cc1CN1CCCCCCC1,4.43% (inactive),9.97,–,–
CCn1c(CSc2nc(C)cs2)nc2cc(S(=O)(=O)N(C)C)ccc21,–,-5.93,inactive,–

Structure (SMILES),"lipid storage change, negative = inhibition",cell number change [%],outcome,Potency
Cc1cc(C)nc(SCc2cn3c(C)cccc3n2)n1,22.7% (inactive),13.2,–,–
COc1cccc(NC(=O)COC(=O)CCS(=O)(=O)c2ccc(C)cc2)c1,9.39% (inactive),–,–,–
Cc1cc2c(NCc3ccccc3)ncnc2s1,–,-12.9,inactive,–
COc1cccc(-c2cc(C(=O)Nc3cccnc3)c3ccccc3n2)c1,–,–,–,8.2 µM (active)
O=C1NCCN1C(=O)C12CC3CC(CC(C3)C1)C2,0.211% (inactive),-1.76,–,–
CCC(C)NC(=O)CC(NS(=O)(=O)c1ccc(NC(C)=O)cc1)C(C)C (centres undefined),2.51% (inactive),10.4,–,–
Cc1cc2[nH]c(=O)c(=O)[nH]c2cc1S(=O)(=O)Nc1cccc(C)c1C,14.4% (inactive),-1.15,–,–
CCOC(=O)N1CCN(S(=O)(=O)N2CCCC(C(=O)NCCc3ccc(OC)c(OC)c3)C2)CC1 (centres undefined),-9.88% (inactive),-20.2,–,–
COc1ccc(/C=N/N=C2/NC(=O)CC(C(=O)O)S2)cc1 (centres undefined),-10.8% (inactive),–,–,–
O=C(CN1C(=O)NC2(CCCC2)C1=O)Nc1ccccc1-c1ccccc1,–,–,inactive,–
Cc1ccc(Cl)c(OCCCCN(C)Cc2ccccc2)c1,-10.2% (inactive),-11.3,–,–
CCOC(=O)c1ccc(-c2csc(NC(=O)CN3CCC(C)CC3)n2)cc1,–,3.78,–,2.91 µM (active)
COc1cc([N+](=O)[O-])ccc1NC(=O)CC1SC(=Nc2ccc(F)cc2)N(CCC2=CCCCC2)C1=O (centres undefined),–,-22.5,–,23.1 µM (active)
CCOCCCNC(=O)CCC(=O)NNc1nc2ccccc2c2nc(-c3ccccc3)nn12,–,-6.89,inactive,–
O=C(N[C@H]1CC1c1ccccc1)c1ccc([N+](=O)[O-])cc1 (some centres undefined),–,-1.22,inactive,–
C=C(C)CSc1nnc([C@@H]2CCCN2C(=O)OC(C)(C)C)o1,3.39% (inactive),9.31,–,–
FC(F)(F)c1cccc(NC(=S)NC2CCCC2)c1,–,-29.3,–,18.4 µM (active)
COc1cc(S(=O)(=O)NCc2ccccc2)ccc1Br,-0.0691% (inactive),5.28,–,–
Cc1ccc(C(=O)NNC(=O)CSc2nnc3c(n2)[nH]c2ccc(F)cc23)cc1,3.4% (inactive),6.2,–,–
N#Cc1ccc(C(CC(=O)O)N2Cc3ccccc3C2=O)cc1 (centres undefined),1.6% (inactive),6.48,–,–
O=C(O)CSc1ncnc2nc[nH]c12,–,2.03,–,20.6 µM (active)
CC(C)c1cc(C(=O)N2CCCC(C(=O)c3ccc4ccccc4c3)C2)on1 (centres undefined),6.79% (inactive),–,–,–
COc1cccc(N2C(=NC(=O)CCC3CCCC3)SC3CS(=O)(=O)CC32)c1 (centres undefined),–,4.89,–,11.6 µM (active)
c1csc(Cc2nc3ccccc3[nH]2)c1,–,–,inactive,–

Structure (SMILES),"lipid storage change, negative = inhibition",cell number change [%],outcome,Potency
O=C(NCCC1CCCCN1S(=O)(=O)c1ccc(F)cc1)C(=O)NC1CC1 (centres undefined),12.8% (inactive),–,–,–
Cc1ccc(OCc2ccc(C(=O)NCC3CCCO3)cc2)cc1C (centres undefined),–,-8.64,–,10.3 µM (active)
COc1cc(C(=O)O)cc(OC)c1OCc1cc(C(=O)O)oc1C,-16.4% (inactive),-10.9,–,–
S=c1[nH]nc(-c2cccs2)n1/N=C/c1cn(-c2ccccc2)nc1-c1ccccc1,-0.402% (inactive),-2.97,–,–
Cc1c(C(=O)N2CCN(S(=O)(=O)c3cc(F)ccc3F)CC2)oc2ccccc12,16.3% (inactive),-12.2,–,–
COc1ccc(NC(=O)C2C(c3ccccc3)C2(Cl)Cl)cc1 (centres undefined),-5.18% (inactive),19.2,–,–
O=C(COc1ccc(/C=N/NC(=O)c2ccccc2Br)cc1)Nc1ccccc1,–,-20.5,–,18.4 µM (active)
O=C1C=C(NCCN2CCOCC2)CC(c2ccccc2)C1 (centres undefined),27.3% (inactive),-2.43,–,–
Cc1ccc(S(=O)(=O)N2CCCCC2CCNC(=O)C(=O)NCc2ccccc2)cc1 (centres undefined),28.7% (inactive),–,–,–
COc1ccccc1C(=O)COC(=O)c1ccc(Cl)nc1,2.34% (inactive),-5.19,–,–
Cc1onc(-c2ccccc2Cl)c1C(=O)N1CCC(C)CC1,–,-10.5,inactive,–
O=C(Cn1cnc2c(cnn2-c2ccccc2)c1=O)N1CCOCC1,–,–,inactive,–
N#C/C(=C\C1=C(N2CCOCC2)C(=C/c2cccc([N+](=O)[O-])c2)/CC1)C(=O)Nc1ccccc1F,–,1.41,–,2.06 µM (active)
COc1cc(CN2CCN(C(c3ccccc3)c3ccccc3)CC2)cc(OC)c1OC,21.4% (inactive),6.8,–,–
CCOC(=O)c1nn(-c2ccc(Cl)cc2Cl)c(=N)c(C#N)c1C,–,4.21,–,18.4 µM (active)
O=C(C1COc2ccccc2O1)N1CCN(c2ccccc2O)CC1 (centres undefined),37.9% (inactive),-2.02,–,–
O=S(=O)(N/N=C\C=C\c1ccccc1)c1ccc(Cl)cc1,–,-34.4,–,11.6 µM (active)
Cc1ccccc1Cn1c(C)nc2ccccc21,–,-15.1,–,10.3 µM (active)
CCCOc1ccc(CCC(=O)O)cc1,4.14% (inactive),1.83,–,–
O=S(=O)(Nc1ccncc1)c1ccc(Cl)cc1,–,-14.9,–,10.3 µM (active)
Cc1ccc(/C=C2/SC(=S)N(CCC(=O)N3CCN(C)CC3)C2=O)cc1,-5.28% (inactive),1.31,–,–
CN1CCN(S(=O)(=O)c2ccc(NC(=O)c3ccc(Br)s3)cc2)CC1,18.6% (inactive),-9.91,–,–
NC(=O)/C=C\c1cn(-c2ccccc2)nc1-c1ccc2c(c1)OCCO2,33.5% (inactive),13.6,–,–
